Screen size: about 100,000 compounds; about 4,200 (4.2%) were called active.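 How the source made its calls: active means single-dose well whose peak fluorescence ratio is a statistical outlier from its plate by either plate-standardised score or position-corrected B-score; inactive means the rest.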 Many of the other results were omitted from the sample, so actives are more common in it than they were.
Each compound was assayed against Voltage-dependent T-type calcium channel subunit alpha-1H (Homo sapiens) (UniProt O95180) (assay: Cav3.2 calcium influx blockers – cell-based, Fluo-4 calcium fluorescence, FDSS, MLSMR library, primary screen (AID 449739)). Conditions: Cav3.2-expressing cells, at 10 µM, active compounds read low.
Sequence of Voltage-dependent T-type calcium channel subunit alpha-1H (Homo sapiens) (O95180 whole entry, looked up): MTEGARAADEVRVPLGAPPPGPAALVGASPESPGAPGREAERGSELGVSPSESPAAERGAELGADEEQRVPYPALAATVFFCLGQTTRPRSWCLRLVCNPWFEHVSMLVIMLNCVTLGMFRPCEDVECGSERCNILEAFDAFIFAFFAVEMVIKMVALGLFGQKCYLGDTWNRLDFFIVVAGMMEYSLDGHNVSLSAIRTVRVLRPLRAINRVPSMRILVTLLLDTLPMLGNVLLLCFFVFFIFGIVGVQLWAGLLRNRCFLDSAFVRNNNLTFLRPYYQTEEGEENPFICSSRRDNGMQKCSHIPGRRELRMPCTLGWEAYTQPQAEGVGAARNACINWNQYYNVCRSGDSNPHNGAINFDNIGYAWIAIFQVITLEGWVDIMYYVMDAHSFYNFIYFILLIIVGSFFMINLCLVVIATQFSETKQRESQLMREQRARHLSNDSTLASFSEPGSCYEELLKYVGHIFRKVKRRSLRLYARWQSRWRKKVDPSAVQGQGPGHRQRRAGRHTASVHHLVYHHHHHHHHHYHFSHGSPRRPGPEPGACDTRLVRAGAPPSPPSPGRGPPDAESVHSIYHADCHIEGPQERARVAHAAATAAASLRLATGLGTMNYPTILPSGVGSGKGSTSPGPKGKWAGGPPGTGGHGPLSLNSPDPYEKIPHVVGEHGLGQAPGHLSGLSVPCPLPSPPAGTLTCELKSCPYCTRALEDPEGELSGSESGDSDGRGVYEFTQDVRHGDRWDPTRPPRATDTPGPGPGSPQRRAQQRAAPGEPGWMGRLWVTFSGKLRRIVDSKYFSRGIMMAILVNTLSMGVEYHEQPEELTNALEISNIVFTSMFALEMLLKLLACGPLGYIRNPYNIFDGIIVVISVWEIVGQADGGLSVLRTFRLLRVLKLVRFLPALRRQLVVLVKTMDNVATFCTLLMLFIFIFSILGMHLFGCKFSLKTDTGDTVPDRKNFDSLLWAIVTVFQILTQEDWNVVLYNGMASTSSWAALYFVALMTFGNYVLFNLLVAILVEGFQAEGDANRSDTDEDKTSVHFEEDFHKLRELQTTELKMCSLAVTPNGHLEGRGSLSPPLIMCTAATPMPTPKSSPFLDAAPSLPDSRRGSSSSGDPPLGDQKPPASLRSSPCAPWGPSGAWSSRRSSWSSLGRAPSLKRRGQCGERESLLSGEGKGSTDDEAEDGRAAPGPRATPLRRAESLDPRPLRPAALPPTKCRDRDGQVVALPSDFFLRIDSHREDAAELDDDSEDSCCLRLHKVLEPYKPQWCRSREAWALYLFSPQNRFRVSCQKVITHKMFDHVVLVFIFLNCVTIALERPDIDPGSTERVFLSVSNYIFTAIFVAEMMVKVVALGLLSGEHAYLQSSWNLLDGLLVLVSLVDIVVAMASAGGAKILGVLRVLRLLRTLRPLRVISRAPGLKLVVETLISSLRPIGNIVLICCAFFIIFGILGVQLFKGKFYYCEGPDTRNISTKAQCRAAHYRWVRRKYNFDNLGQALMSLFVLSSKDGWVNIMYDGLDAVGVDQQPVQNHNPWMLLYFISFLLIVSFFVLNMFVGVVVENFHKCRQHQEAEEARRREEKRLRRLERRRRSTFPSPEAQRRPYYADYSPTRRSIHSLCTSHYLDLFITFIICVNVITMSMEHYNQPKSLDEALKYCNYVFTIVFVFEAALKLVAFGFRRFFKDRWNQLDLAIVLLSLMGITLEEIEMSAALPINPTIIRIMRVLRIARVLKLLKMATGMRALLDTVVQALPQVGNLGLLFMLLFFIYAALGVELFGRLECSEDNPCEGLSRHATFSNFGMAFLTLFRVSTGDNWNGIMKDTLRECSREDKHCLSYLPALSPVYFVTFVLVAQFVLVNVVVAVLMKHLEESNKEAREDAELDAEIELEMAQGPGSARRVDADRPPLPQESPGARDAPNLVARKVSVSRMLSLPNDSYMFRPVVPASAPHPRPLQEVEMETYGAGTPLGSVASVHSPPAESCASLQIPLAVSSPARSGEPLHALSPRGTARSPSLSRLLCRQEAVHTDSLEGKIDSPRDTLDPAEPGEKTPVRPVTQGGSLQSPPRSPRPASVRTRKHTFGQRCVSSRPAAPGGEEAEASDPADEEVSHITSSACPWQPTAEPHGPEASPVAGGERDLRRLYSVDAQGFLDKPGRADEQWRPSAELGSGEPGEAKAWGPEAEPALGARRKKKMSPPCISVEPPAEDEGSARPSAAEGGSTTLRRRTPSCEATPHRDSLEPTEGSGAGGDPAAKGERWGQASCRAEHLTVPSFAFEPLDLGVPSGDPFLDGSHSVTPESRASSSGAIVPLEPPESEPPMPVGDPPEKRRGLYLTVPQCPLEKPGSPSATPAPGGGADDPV

B-score, inactive:
CC1CCN(C(NC(=O)c2ccco2)C(=O)c2ccccc2)CC1 (configuration not stated) -1.33, Cn1c(=O)n(C)c2cc(/C=N/NC(=O)c3cccc(Br)c3)ccc21 1.83, COc1ccc(CNC(=O)C2(CC3CC(c4ccccc4)=NO3)CCN(C(=O)c3cccc(O)c3)CC2)cc1 (configuration not stated) -0.683, CCCCCCNS(=O)(=O)c1ccccc1Br -1.42, O=C(c1ccc(F)cc1)c1c[nH]c(C(=O)NCc2cccnc2)c1 1.02, Cc1ccc(Nc2nc(-c3sc(NC(=O)c4ccccc4)nc3C)cs2)cc1 -0.00441, CC/C=C/C(=O)N1CC2(CC(c3cccc(NC(=O)CC)c3)=NO2)C[C@H]1C(N)=O (some centres not stated) 0.223, COc1ccccc1CSc1nc2ccccc2[nH]1 -0.942, COc1ccccc1N1CCN(Cc2ccc(OC)c3ccccc23)CC1 -1.06, Cc1ccc(C(=O)NC2CCN(C(=O)N3CCOCC3)CC2)cc1 1.24, O=C(COc1ccccc1)NCCc1nc2ccccc2[nH]1 0.299, CN1CCN(C(=O)C2=C[C@H](c3ccc4c(c3)OCO4)C[C@H](OCc3ccc(CO)cc3)O2)CC1 0.346, COc1ccc(CCNC(=O)CCCCn2c(=O)[nH]c3ccccc3c2=O)cc1OC 0.545, Cc1ccc(C(=O)NCC(=O)O)cc1S(=O)(=O)N1CCCCC1 1.06, Cc1ccc(-n2c(C)cc(/C=N/Nc3ccc([N+](=O)[O-])cn3)c2C)c(C)c1 -3.21, COc1ccc(C(=O)CN(C(=O)c2ccc(Cl)cc2)N2C(=O)c3ccccc3C2=O)cc1 -1.99, CCN1CCN(CCCCOc2ccccc2F)CC1 0.893, CCCCN1C(N)=NC[C@@H]1CC1CCCCC1 0.078, CC1(C)C=C2[C@H]3CC[C@@H]4[C@@]5(C)CCC(=O)C(C)(C)[C@@H]5CC[C@@]4(C)[C@]3(C)CC[C@@]2(C(=O)O)CC1 -0.0499, Cc1occc1C(=O)NNC(=S)NCC(C)C -0.334, O=C1N[C@@H](Cc2ccccc2)C(=O)N2[C@@H]3N(S(=O)(=O)c4ccc(F)cc4)c4ccccc4[C@]3(Br)C[C@@H]12 0.27, C=CCOC(=O)C1=C(C)NC(C)=C(C(=O)OCC=C)C1c1cccs1 -3.25, COc1ccccc1OCCNc1cc(N2CCOCC2)ccc1[N+](=O)[O-] -0.763, CCO[C@H]1OC(C(=O)N2CCN(Cc3ccccc3)CC2)=C[C@@H](c2cn(C(C)=O)c3ccccc23)[C@@H]1CCCO -1.16, COCCn1c(-c2ccc(OC)c(OC)c2)nc2ccccc21 0.414, Cc1ccc(NC(=O)c2nc[nH]c2C(=O)N[C@@H](CCCCNC(=O)OC(C)(C)C)C(=O)OC(C)(C)C)cc1 -0.574, CCCNC(=S)NC1CC2CCCC(C1)N2CC(C)C (configuration not stated) 1.82, O=C(Nc1ccc(Oc2ccccc2)cc1)c1ccco1 -0.246, CCO[C@H]1OC(C(=O)NCc2ccccc2)=C[C@@H](c2coc3ccccc3c2=O)[C@@H]1CCCO 0.119, O=C(NCC1CC1)c1onc(CSc2ccccc2)c1C(=O)NCC1CC1 -1.14, C=C1C2C[C@H](O)C(C)(C)[C@@]2(O)[C@H](O)C[C@]23C[C@@](C)(O)[C@H](CC[C@H]12)[C@H]3O (some centres not stated) 0.00132, COc1ccc(NCc2nnc(SCc3ccccc3)n2-c2ccc(OC)cc2)cc1 -3.07, CC1CCCN(Cc2nc3c(c(=O)n(C)c(=O)n3C)n2CC(=O)c2ccccc2)C1 (configuration not stated) -0.792, COc1ccccc1C1=CC(=O)CCC1 1.41, O=C(CN1CCN(CC(=O)Nc2ccc3c(c2)OCO3)CC1)Nc1ccc(F)cc1 2.27, CC1CN(c2nc(-c3ccccc3)nnc2-c2ccccc2)CC(C)O1 (configuration not stated) -0.222, COc1cc(/C=N/O)cc(Br)c1OS(=O)(=O)c1ccc(C)cc1 -2.65, FC(F)(F)c1cc(C(F)(F)F)c2ccc(N3CCN(c4ccccc4)CC3)nc2n1 -0.29, CCN(CC)S(=O)(=O)c1cccc(C(=O)Nc2ccccc2)c1 0.194, C#CCO[C@@H]1C[C@H](n2cnc3c(=O)[nH]c(NC(=O)C(C)C)nc32)O[C@@H]1CO 0.0144, COC(=O)Cn1c2ccc(C)cc2c2nc(C)sc21 1.71, CC1=C(C(=O)Nc2ccccc2)C(c2ccco2)C(C#N)=C(SCC(N)=O)N1 (configuration not stated) -0.16, CC[C@@H](C)[C@@H](C(=O)N1CCN(C(=O)OC(C)(C)C)CC1)n1cc(CCC(=O)O)nn1 1.09, COc1ccc(-c2nc(CS(=O)CC(=O)N3CCc4ccccc4C3)c(C)o2)cc1 (configuration not stated) 0.115, Clc1cccc(-c2nc3nc4ccccc4nc3n2Cc2ccco2)c1 -2.21, Cc1cc(C)cc(NC(=O)CSCc2cnn(-c3ccccc3)c2-n2cccc2)c1 -2.22, O=C(CCCOc1ccccc1)NCc1ccco1 -0.629, N#Cc1cc([N+](=O)[O-])ccc1Oc1cccc(/C=N/NC(=O)c2ccc(Cl)cc2)c1 -0.086, C#CCOCCOCCOCCNc1nc(N2CCN(C(=O)[C@H](C(C)C)n3cc(CCO)nn3)CC2)nc(N2CCN(C(=O)[C@H](C(C)C)n3cc(CCO)nn3)CC2)n1 0.0404, O=C(CSc1ncnc2c1cnn2CCc1ccccc1)Nc1ccc(F)cc1 0.0976, O=C(Nc1ccccc1)OCc1cn(-c2ccc(Cl)cc2)nn1 -0.643, COC(=O)c1cc(OC)ccc1-c1ccc(OC)cc1 0.191, COCCNC(=O)CN(C(=O)CCC(=O)Nc1cc(C)on1)c1ccc(C)cc1C 0.162, COc1ccc(N2CCN(C(c3cc4ccc(C)cc4[nH]c3=O)c3nnnn3C3CCCC3)CC2)cc1 (configuration not stated) -2.59, CCc1ccc2ncc(C(=O)c3ccccc3)c(N3CCOCC3)c2c1 -0.907, Cc1nc(SCC(=O)c2ccccc2)c([N+](=O)[O-])[nH]1 0.184, C=C(C)Cn1c(SCC(=O)NCc2ccco2)nc2sc3c(c2c1=O)CCC3 -0.92, C#CCN(N(C)c1ncc(C(F)(F)F)cc1Cl)S(=O)(=O)c1ccc2ccccc2c1 -1.26, NC(=O)CC[C@@H]1NC(=O)[C@H](CO)NC(=O)c2cc([N+](=O)[O-])cc(I)c2NCC[C@@H](C(N)=O)NC1=O 0.984, Nc1ccc(Nc2ccccc2)cc1 0.472, O=C(CSc1nnc(-c2cccnc2)n1Cc1ccco1)c1ccc(Cl)cc1 0.695, CCOC(=O)/C(=C\c1ccc([N+](=O)[O-])cc1)C(=O)c1cc(C(C)=O)c(Nc2ccccc2)s1 0.717, CC1(C)CC(=O)C2=C(C1)N=C1SCCC(=O)N1C2c1ccc(C(F)(F)F)cc1 (configuration not stated) -1.88, COc1cc(/C=N/NC(=O)Nc2ccccc2)ccc1OCCOc1ccccc1C -1.44, COC(C[C@H](O)CC(=O)COCc1ccccc1)OC 0.759, Cc1ccc(S(=O)(=O)NCC(=O)N2CCN(c3ccccn3)CC2)cc1 0.189, Clc1ccc(-c2nnc(-c3ccccc3)nc2N2CCSCC2)cc1 -2.83, Cc1nnc(SCC(=O)N2CCN(c3ccccc3)CC2)n1-c1ccccc1 0.663, CCCCN1C(=S)NC[C@@H]1C(C)CC (some centres not stated) -0.603, CNC(=O)c1ccc2nc(NC(C)=O)sc2c1 1.09, CCN(CC)CCN1C(=O)C(=O)/C(=C(/O)c2cnn(-c3ccccc3)c2C)C1c1cccs1 (configuration not stated) 0.414, O=C(COc1ncnc2c(Cl)cc(Cl)cc12)N1CCN(S(=O)(=O)c2ccccc2)CC1 0.727, CNC(=O)c1[nH]cnc1C(=O)N[C@@H](CC(C)C)C(=O)OCc1ccccc1 -0.016, CCCCn1c(CN2CCN(CCO)CC2)nc2ccccc21 1.86

B-score, active:
C=C(C)Cn1c(C)cc(C)c(S(=O)(=O)c2ccccc2C)c1=O -4.84, Cc1ccc(C(=O)N/C(=C/C=C/c2ccccc2)C(=O)NCc2ccco2)cc1 -4.77, O=C(CN1CCN(c2ccc(F)cc2)CC1)Nc1cccc(C(F)(F)F)c1 -5.59, CC1Cc2ccccc2N1CC(=O)Nc1ccc2c(c1)OC(F)(F)O2 (configuration not stated) -4.17, COc1ccc(Cl)cc1NC(=O)CN(C)C(=O)CNC(=O)C12CC3CC(CC(C3)C1)C2 -3.51, C/C(=N\NS(=O)(=O)c1ccc(Br)cc1)c1cccs1 -5.02, Cc1ccc(/C=N/NC(=O)C2=NNC(c3ccccc3)(c3ccccc3)C2)c(O)c1 -6.92, CCn1nc(C)c(NC(=O)/C=C/c2ccc(OC)c(COc3ccc(Br)cc3)c2)c1C -3.94, CC(Sc1nc2ccccc2c(=O)n1Cc1ccco1)C(=O)c1ccccc1 (configuration not stated) -4.25, Cc1ccc(Cn2c(C)nc3c(c2=O)c2nc4ccccc4nc2n3Cc2ccco2)cc1 -6.69, Cc1ccc2c(c1)N(CC(=O)N(Cc1ccccn1)Cc1ccco1)C(=O)C(C(C)C)O2 (configuration not stated) -6.96, Fc1ccc(CSc2nnc(-c3cc4c(s3)-c3ccccc3CC4)o2)cc1 -3.39, CCOc1ccccc1Oc1cn[nH]c1-c1ccc(OC)cc1O -3.81, COc1ccc(-c2nc3ccccc3n2CCC(C)C)cc1OC -6.94, CCCCc1nc2ccccc2c(=O)n1NC(=O)c1c(O)c2cccc3c2n(c1=O)CC3 -7.27, Cc1cccc(OCc2nnc(SCn3nnc4ccccc4c3=O)o2)c1 -6.05, O=C1c2ccccc2S(=O)(=O)N1CC(O)Cn1c2ccccc2c2ccccc21 (configuration not stated) -5.05, O=C(Nc1ccc(Cl)c(Cl)c1)N1CC=C(c2ccccc2)CC1 -6.72

Source: PubChem BioAssay AID449739 (Vanderbilt High Throughput Screening Facility, 2010)
